# From PubChem
# Shiga toxin inh: Shiga toxin inhibition. Vero cells, Shiga toxin protein synthesis inhibition reporter. inhibition, % at 38.7 µM. 290,000 tested, 9.2% active. AID 2315; in the data active = inhibition mostly above about 28%, no sharp cut-off; inactive = mostly below about 43%; note: 0% is about no effect
# AMA1 RON2 block: inhibitors of Plasmodium falciparum AMA1-RON2 interaction | AlphaScreen AMA1-biotinylated RON2 peptide binding | Potency, µM (top dose mostly 58.2 µM), for the others: at the highest dose activity change, negative = inhibition, most hits filed as inhibitors | 360,000 tested, 0.2% active | AID 720542;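 note: potency is the fitted concentration of half-maximal effect; 0% = vehicle wells and -100% = peptide control; nearly all actives have a fitted effect of over 45% in size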
#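 AMA1 (3D7) with his tag at 25 nM final met compounds first, then biotinylated RON2 peptide at 25 nM; detection used donor plus acceptor beads, 10 µg/mL apiece, read by AlphaScreen after 30 min at room temperature.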
# Pf growth 96h: inhibits malaria parasite growth, 96 h; P. falciparum luciferase reporter growth, 96 h; Potency, µM (top dose mostly 28.7 µM), inactives show at the top dose activity change, negative = inhibition, most hits filed as inhibitors; 320,000 tested, 6.9% active; note: potency is the fitted concentration of half-maximal effect; % is set by controls: 0 for no effect and ±100 for the full control effect
#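 Luminescence readout: decreased luciferase signal marks inhibited growth of reporter-expressing P. falciparum in infected red cells (2% hematocrit, 0.05% parasitemia final), exposed to compound two generations (96 h, 37 C, 5% CO2).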
# SARS PLP yeast: inhibitors of SARS-CoV papain-like protease in yeast. S. cerevisiae expressing SARS-CoV PLpro, growth rescue. AID 485353. Potency, µM (highest dose often 32.9 µM), without a hit: at the top dose activity, positive = growth rescue, usual class: activators. 330,000 tested, 0.19% active; calls by dose curve; note: potency is the fitted concentration of half-maximal effect; 0% is about no effect; nearly all actives have a fitted effect of over 55% in size
# CHX counter: counter-screen for Shiga toxin inhibitors: cycloheximide protein synthesis inhibition. 300,000 tested, 12% active. max response, %. AID 2314. cell reporter, cycloheximide protein synthesis inhibition counterscreen; in the data active = max response mostly above about 13%, no sharp cut-off; inactive = mostly below about 14%; note: read at 38.3 µM for the half of the compounds with a filed dose; 0% is about no effect
# Pf growth 48h: P. falciparum growth inhibition at 48 hours (one generation) | P. falciparum luciferase growth in erythrocytes, 48 h | Potency, µM (doses to about 28.7 µM), for the others: at the top dose activity change, negative = inhibition, hits mostly inhibitors | 310,000 tested, 5.9% active; note: potency is the fitted concentration of half-maximal effect; % is set by controls: 0 for no effect and ±100 for the full control effect
#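 Here the parasites carry a stable luciferase gene and grow inside erythrocytes in Albumax-based RPMI medium with compound for one erythrocytic cycle. Activity is scored as loss of luminescent signal.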
# * marks the source's active call; other numbers are inactive results; i = inactive; ? = inconclusive; . = no result given; [ ] = another dose, or the depositor's remark. Rows were chosen to be rich in hits. Some 19% of all compounds tested hit in one or more screens of this group. Unless noted, calls come from the whole dose curve; as a rule, active = well fitted curve in the direction sought with a large enough effect; inconclusive = small, poorly fitted or top-dose-only effect, or another doubt; inactive = no such curve, though single readings can be large; an effect the other way counts as inactive or inconclusive.
SMILES,Shiga toxin inh,AMA1 RON2 block,Pf growth 96h,SARS PLP yeast,CHX counter,Pf growth 48h
Cc1c(OCC(=O)Nc2cccnc2)ccc2c3c(c(=O)oc12)CCC3,23,-3%,?,2%,20*,-23%
COc1ccc(NS(=O)(=O)c2ccc(C(=O)N3CCCCCC3)cc2)cc1,.,58%,.,2%,.,.
O=C1C=C(Nc2ccc(F)cc2)c2ccccc2C1=O,.,4%[11.6 µM],1µM*,-1%,.,1.9µM*
O=C(COc1ccccc1)NNC(=O)c1cc2ccccc2o1,2,54%,?,3%,-2,11%
O=C(CSc1nnc(-c2ccc(Cl)cc2)n1Cc1ccco1)c1cccs1,44*,-1%,?,-2%,58*,?
CC1c2c([nH]c3ccccc23)CCC1C(=O)O (centres undefined),81,-3%,24%,6%,67,5%
Cc1cc(OCC(=O)N(C)C)c2c(-c3ccccc3)cc(=O)oc2c1,-13,-5%,10µM*,8%,-4,.
CCCc1nc(NCc2ccccc2)c(C#N)c2c1CCCC2,-1,1%,?,2%,-2,6.6µM*
CCCCCCCSc1nsc(N)n1,65*,6%,-13%,-26%,3,8%
C/C(=N\NC(=O)c1c(Cl)cnn1C)c1ccc(NC(=O)c2ccc(Br)o2)cc1,57*,75%,?,?,40*,-9%
c1coc(CN2CCN(C(c3cccs3)c3nnnn3C3CCCC3)CC2)c1 (centres undefined),-17,0%,32%,0%,11,8%
COC(=O)c1ccc(NC(=O)CSc2nc3ccc(N4C(=O)C5C6C=CC(C6)C5C4=O)cc3s2)cc1 (centres undefined),4,-4%,9.3µM*,28%,23*,?
C=CCN1C(=O)/C(=C\c2ccc(N3CCOCC3)o2)C(=O)NC1=S,-6,-3%,?,-6%,4,7%
O=C(Oc1ccccc1)c1ccc(COC(=O)c2cnccn2)cc1,30,4%,11%,-12%,22*,2%
CCOc1cc(/C=C2/N=C(c3ccc4c(c3)OCO4)OC2=O)ccc1OC(C)=O,.,2%,22%,-1%,.,8%
CC1CCC/C(=N/Nc2nc3ccccc3s2)C1 (centres undefined),123*,6%,81%,-7%,45*,0%
CC(=O)Nc1ccc(N/C(C)=C/C(=O)c2cccnc2)cc1,-10,-2%,65%,-20%,-7,17%
CCC(=O)NC(c1ccccc1)c1c(OC(C)=O)ccc2ccccc12 (centres undefined),-11,9%,10µM*,-1%,1,?
O=C1C2C3C=CC(C4CC34)C2C(=O)N1/N=C/c1ccc([N+](=O)[O-])o1 (centres undefined),16,0%,-30%,-13%,22*,-38%
CC1=CC(C)C(C[N+]2(C)CCCCC2)C(C)C1 (centres undefined),-14,-11%,19%,1%,-2,?
Cc1cc(NC(=O)CS(=O)c2cn(Cc3cccc(Cl)c3)c3ccccc23)no1 (centres undefined),.,-10%,.,.,.,.
CN(C)CCNc1ccc(-c2nn(C)c(=O)c3ccccc23)cc1[N+](=O)[O-],-14,-3%,45%,1%,1,-3%
O=C(C(=O)N1CCN(c2ccccc2F)CC1)c1cn(CC(=O)N2CCCC2)c2ccccc12,.,11%,.,.,.,.
Cc1ccc(NC(=O)CSc2nnc(C3CC3)n2C)cc1S(=O)(=O)N1CCCCC1,.,5%,?,5%,.,13µM*
Cc1cccc(NC(=O)CSCC(=O)NCc2ccco2)c1,-4,-12%,29%,2%,-1,12%
SMILES,Shiga toxin inh,AMA1 RON2 block,Pf growth 96h,SARS PLP yeast,CHX counter,Pf growth 48h
COC(CNc1nc(SC)nc2sc3c(c12)CCN(C)C3)OC,-6,-15%,5.2µM*,0%,-3,?
CCC1=C(OC(=O)N(CC)CC)N2C(=O)OC(=NCC3CC3)[C@]2(C)[C@H]2C1=CC[C@H]1C(=O)N(CC)C(=O)[C@H]12,-6,2%,?,-2%,-3,10µM*
C#CCn1c(=O)c2c(nc(/C=C/c3cccc(OC)c3)n2C)n(CCCO)c1=O,-4,.,.,.,-4,.
CN1CCN(c2ccc(NC(=O)c3ccc(-c4ccc(Br)cc4)o3)cc2)CC1,50,?,8%,-1%,9,10µM*
CCn1c(O)c(C=Nc2ccccc2)sc1=O,35,-1%,3%,-1%,7,32%
COc1ccc(S(=O)(=O)N2CCC(N3CCN(c4ccccc4OC)CC3)CC2)cc1,3,12%,?,1%,-1,-30%
COc1ccc(OC)c(NC(=O)CC2C(=O)NCCN2C(=O)c2ccccc2)c1 (centres undefined),-4,3%,?,-1%,-5,19%
CN1CCc2c(sc(NC(=O)c3ccc(S(=O)(=O)N4CCCCCC4)cc3)c2C(N)=O)C1,-10,-24%,?,0%,-5,?
Cc1cc(=O)n2nc(N3CCCC(C(=O)N4CCOCC4)C3)sc2n1 (centres undefined),15,-12%,12µM*,1%,1,1%
CC(=O)OC(C#CCN1CCOCC1)c1ccccc1 (centres undefined),-9,-8%,.,.,1,?
O=c1cc(-c2ccc(C3CCCCC3)cc2)[nH][nH]1,31,43%,13%,1%,22*,-29%
COc1cc(C(=O)NCC(=O)NNC(=O)CN(C)S(=O)(=O)c2ccc(Cl)cc2)cc(OC)c1OC,.,85%,.,-2%,.,.
Cc1cc(/C=C(\C#N)C(=O)NCc2ccco2)c(C)n1-c1cccnc1,72*,-9%,0%,1%,38*,-2%
COc1ccc(-c2[nH]c(-c3ccc4c(c3)OCO4)nc2-c2ccccc2)cc1,-13,?,?,-31%,6,?
Cc1ccc(OCC(O)CNC(=O)c2ccccc2C(=O)O)cc1 (centres undefined),33,0%,45%,3%,18*,38%
COc1ccc(N2C(=O)C3CCCN3C2c2ccc(Cl)cc2)cc1 (centres undefined),-14,-3%,9.3µM*,?,-4,.
CCCC(=O)Nc1nc(C)c(-c2csc(Nc3ccc(Cl)cc3)n2)s1,9,73%,?,-16%,-1,0.83µM*
COc1cccc(CCc2nnc(CCC(=O)N3CCCC3c3nccs3)o2)c1 (centres undefined),-16,12%,5.9µM*,0%,-1,-3%
CCN(CC)c1ccc2c(O)cc(=O)oc2c1,41,6%,74%,-5%,14,0%
CNC(=O)c1c(NC(=O)c2ccc(S(=O)(=O)N3CCCCC3)cc2)sc2c1CCN(C(C)C)C2,-8,-9%,8.3µM*,-3%,-2,10µM*
CN(C)c1ccc(N=c2sc3ccccc3n2C)cc1,89*,24µM*,?,-17%,54*,.
COc1cccc(C(=O)O[C@@H]2[C@H](Cc3ccccc3)NS(=O)(=O)[C@H]3C[C@@H]4C=C[C@]23O4)c1,.,-6%,?,-2%,.,?
COC(=O)c1ccc(NC(=O)C(OC)c2ccccc2)cc1 (centres undefined),22,-6%,2%,-1%,17*,-4%
O=C(O)CC1(CC(=O)Nc2ccc(Br)cc2)CCCCC1,9,3%,37%,0%,4,36%
COc1ccc(C2=C/C(=C\c3ccccc3OC(C)=O)C(=O)O2)cc1,103*,8%,37%,-2%,22*,28%
